Among all 5,500 compounds or so, about 2,000 (36%) were called active. Not shown: some 18% with an inconclusive outcome. Rule as the data show it: active = normalized growth mostly below about 0.91 (no sharp cut-off); inconclusive = no clear call, values can overlap the other calls; inactive = mostly above about 0.92. The list shows a part of the results.
Test: chemical genetic growth profiling, strain panel (AID 1159580);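 also: tested at 20 µM; growth read once vehicle control cultures reached saturation at 30 °C; 1 = growth at the plate median or of vehicle wells; lower values mean less growth of the strain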
Conditions: S. cerevisiae deletion strains, growth OD
[1] = locus YAR019C, strain CDC15, hits give low values
[2] = locus YBL105C, strain PKC1, hits give low values
[3] = locus YBR135W, strain CKS1, hits give low values
[4] = locus YBR136W, strain MEC1, hits give low values
[5] = locus YBR160W, strain CDC28, hits give low values
[6] = locus YDL017W, strain CDC7, hits give low values
[7] = locus YDL028C, strain MPS1, hits give low values
[8] = locus YDL101C, strain DUN1, hits give low values
[9] = locus YDL108W, strain KIN28, hits give low values
[10] = locus YDL132W, strain cdc53, hits give low values
[11] = locus YDL214C, strain PRR2, hits give low values
[12] = locus YDR052C, strain DBF4, hits give low values
[13] = locus YDR054C, strain cdc34, hits give low values
[14] = locus YDR226W, strain ADK1, hits give low values
[15] = locus YDR477W, strain SNF1, hits give low values
[16] = locus YER123W, strain YCK3, hits give low values
[17] = locus YER133W, strain GLC7, hits give low values
[18] = locus YFL009W, strain cdc4, hits give low values
[19] = locus YFL029C, strain CAK1, hits give low values
[20] = locus YFR003C, strain YPI1, hits give low values
[21] = locus YFR019W, strain FAB1, hits give low values
[22] = locus YFR028C, strain CDC14, hits give low values
[23] = locus YGR040W, strain KSS1, hits give low values
[24] = locus YGR052W, strain FMP48, hits give low values
[25] = locus YGR092W, strain DBF2, hits give low values
[26] = locus YHR030C, strain SLT2, hits give low values
[27] = locus YHR079C, strain IRE1, hits give low values
[28] = locus YHR082C, strain KSP1, hits give low values
[29] = locus YHR205W, strain SCH9, hits give low values
[30] = locus YIL147C, strain SLN1, hits give low values
[31] = locus YJL095W, strain BCK1, hits give low values
[32] = locus YJL128C, strain PBS2, hits give low values
[33] = locus YJL157C, strain FAR1, hits give low values
[34] = locus YJR016C, strain ILV3, hits give low values
[35] = locus YJR066W, strain TOR1 (second series), hits give low values
[36] = locus YJR066W, strain TOR1, hits give low values
[37] = locus YKL048C, strain ELM1, hits give low values
[38] = locus YKL067W, strain YNK1, hits give low values
[39] = locus YKL101W, strain HSL1, hits give low values
[40] = locus YKL193C, strain SDS22, hits give low values
[41] = locus YKL203C, strain TOR2, hits give low values
[42] = locus YLR113W, strain HOG1, hits give low values
[43] = locus YLR133W, strain CKI1, hits give low values
[44] = locus YLR403W, strain SFP1, hits give low values
[45] = locus YML070W, strain DAK1, hits give low values
[46] = locus YMR001C, strain CDC5, hits give low values
[47] = locus YMR205C, strain PFK2 (second series), hits give low values
[48] = locus YMR277W, strain FCP1, hits give low values
[49] = locus YNL006W, strain LST8, hits give low values
[50] = locus YNL020C, strain ARK1, hits give low values
[51] = locus YNL161W, strain CBK1, hits give low values
[52] = locus YNL183C, strain NPR1, hits give low values
[53] = locus YNL207W, strain RIO2, hits give low values
[54] = locus YNL222W, strain SSU72, hits give low values
[55] = locus YNL307C, strain MCK1 (second series), hits give low values
[56] = locus YOL078W, strain AVO1, hits give low values
[57] = locus YOL136C, strain PFK27, hits give low values
[58] = locus YOR061W, strain CKA2, hits give low values
[59] = locus YOR119C, strain RIO1, hits give low values
[60] = locus YOR231W, strain MKK1, hits give low values
[61] = locus YOR329C, strain SCD5, hits give low values
[62] = locus YPL031C, strain PHO85, hits give low values
[63] = locus YPL153C, strain RAD53, hits give low values
[64] = locus YPL204W, strain HRR25, hits give low values
[65] = locus YPL209C, strain IPL1, hits give low values
[66] = locus YPL256C, strain CLN2, hits give low values
[67] = locus YPR025C, strain CCL1, hits give low values
[68] = locus YPR106W, strain ISR1, hits give low values
[69] = locus YPR111W, strain DBF20, hits give low values
[70] = strain NNK1, hits give low values
[71] = strain TSCII, hits give low values

Measured: normalized growth

O=[N+]([O-])/C=C/c1ccc(F)cc1
active: [1] 0.0937 | [2] 0.0926 | [3] 0.0816 | [4] 0.0978 | [5] 0.091 | [6] 0.0902 | [7] 0.0982 | [8] 0.107 | [9] 0.102 | [10] 0.0889 | [11] 0.091 | [12] 0.0848 | [13] 0.0951 | [14] 0.0885 | [15] 0.1 | [16] 0.102 | [17] 0.0933 | [18] 0.0899 | [19] 0.0948 | [20] 0.0906 | [21] 0.0982 | [22] 0.0877 | [23] 0.104 | [24] 0.113 | [25] 0.0999 | [26] 0.111 | [27] 0.117 | [28] 0.121 | [29] 0.00904 | [30] 0.0998 | [31] 0.109 | [32] 0.0952 | [33] 0.0885 | [34] 0.0868 | [35] 0.0953 | [36] 0.114 | [37] 0.113 | [38] 0.087 | [39] 0.0964 | [40] 0.0853 | [41] 0.107 | [42] 0.129 | [43] 0.099 | [44] -0.000358 | [45] 0.0913 | [46] 0.0877 | [47] 0.0893 | [48] 0.0903 | [49] 0.0904 | [50] 0.102 | [51] 0.0853 | [52] 0.124 | [53] 0.091 | [54] 0.0861 | [55] 0.11 | [56] 0.0833 | [57] 0.0966 | [58] 0.0873 | [59] 0.112 | [60] 0.106 | [61] 0.0906 | [62] 0.0996 | [63] 0.101 | [64] 0.102 | [65] 0.0882 | [66] 0.135 | [67] 0.0876 | [68] 0.0871 | [69] 0.0892 | [70] 0.096 | [71] 0.0924

C/C(=C\c1ccc2c(c1)OCO2)[N+](=O)[O-]
active: [1] 0.0944 | [2] 0.089 | [3] 0.0821 | [4] 0.0972 | [5] 0.096 | [6] 0.103 | [7] 0.108 | [8] 0.101 | [9] 0.107 | [10] 0.121 | [11] 0.0871 | [12] 0.302 | [13] 0.1 | [14] 0.112 | [15] 0.0948 | [16] 0.0987 | [17] 0.0948 | [18] 0.0975 | [19] 0.0944 | [20] 0.123 | [21] 0.0927 | [22] 0.108 | [23] 0.0949 | [24] 0.11 | [25] 0.0972 | [26] 0.107 | [27] 0.113 | [28] 0.12 | [29] 0.00121 | [30] 0.108 | [31] 0.107 | [32] 0.124 | [33] 0.084 | [34] 0.0841 | [35] 0.0942 | [36] 0.105 | [37] 0.106 | [38] 0.0865 | [39] 0.0966 | [40] 0.0838 | [41] 0.107 | [42] 0.126 | [43] 0.0901 | [44] -0.000823 | [45] 0.0897 | [46] 0.0887 | [47] 0.0868 | [48] 0.0888 | [49] 0.0816 | [50] 0.0897 | [51] 0.0823 | [52] 0.114 | [53] 0.091 | [54] 0.0831 | [55] 0.0968 | [56] 0.0833 | [57] 0.0926 | [58] 0.0859 | [59] 0.11 | [60] 0.108 | [61] 0.0841 | [62] 0.0922 | [63] 0.101 | [64] 0.0962 | [65] 0.0837 | [66] 0.128 | [67] 0.0836 | [68] 0.0862 | [69] 0.142 | [70] 0.0961 | [71] 0.0923

— PubChem BioAssay AID1159580 (chemical genetic matrix, 2015)
